# Data reported in PubChem BioAssay (NCATS).
# Where “and” joins values, the source holds several entries; their conditions need not be identical. Equal entries are not always repeated. Results filed as inconclusive are left out. Entries that show only a call come without a potency. Calls of active or inactive are those of the source. Unless noted, the call rests on the fitted dose curve; in most records, active means well fitted curve in the direction sought with a large enough effect; inconclusive means small, poorly fitted or top-dose-only effect, or another doubt; inactive means no such curve, though single readings can be large; an effect the other way counts as inactive or inconclusive.
# Assays:
# [1] = AP1 Signaling Pathway (AID 357; active means well fitted curve in either direction with a large enough effect, not every such curve was filed as active;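 further: ME-180 reporter cells stimulated with EGF at its EC50 level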); conditions: ME-180 AP-1-bla reporter, EGF-induced, beta-lactamase ratio, 5 h
# Procedure, shortened: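 Cells are seeded overnight, exposed to compound titrations and an EC50 level of EGF for 5 hours at 37 °C, then loaded with CCF4 dye for 2.5 hours. Beta-lactamase activity under the AP-1 element is read as a blue/green ratio.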
# [2] = molecular target: Cytochrome P450 1A2 (Homo sapiens) (UniProt P05177); experiment: p450-cyp1a2 (AID 410; calls by dose curve; further: potency means the concentration at half of the fitted maximal effect)
# Procedure, shortened: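 Luminescent demethylation readout: Luciferin-ME (100uM, equal to Km) turned over by 20nM CYP1A2 for 60 min at room temperature after NADPH regeneration addition, following 10 min compound preincubation. Normalization used 57 uM furafylline as full inhibition.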
# [3] = Stat Signaling Pathway (AID 446; active means well fitted curve in either direction with a large enough effect, not every such curve was filed as active;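 further: ME-180 cervical cancer cells given 40 pM IL-6 alongside compound; SIE-controlled beta-lactamase reporter measured as 460/530 nm FRET emission ratio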); conditions: ME-180 (cervical carcinoma) SIE beta-lactamase reporter, IL-6 stimulated, 5 h
# Procedure, shortened: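 Overnight-plated ME-180 cells bearing a STAT Inducible Element beta-lactamase reporter; 5 h co-exposure to compound and 40 pM IL-6; values normalized to 300 pM IL-6 and 125 nM JAK inhibitor controls.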
# [4] = molecular target: Mitogen-activated protein kinase 10 (Mus musculus) (UniProt Q61831); experiment: JNK3 AlphaScreen Assay (AID 530; active means well fitted curve in either direction with a large enough effect, not every such curve was filed as active;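 further: kinase came from lysate of stimulated human HepG2 cells; signal reports phosphorylation of biotinylated GST-cJun 1-79 at Ser73 with 10 µM ATP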)
# Procedure, shortened: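 Phosphorylation of biotinylated GST-cJun(1-79) at Ser73 is measured by AlphaScreen proximity luminescence. Enzyme is JNK3 in HepG2 lysates activated with interleukin-1beta and tumor necrosis factor alpha; ATP is 10 uM final.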
# [5] = molecular target: 3',5'-cyclic-AMP phosphodiesterase 4B (Homo sapiens) (UniProt Q07343); experiment: qHTS Assay for Inhibitors of PDE-IV (AID 607; active means well fitted activation curve with a large enough effect in the main read-out, with a control signal flat, not every such curve was filed as active)
# Procedure, shortened: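 Live HEK293 cells with a modified cyclic nucleotide-gated (CNG) channel report intracellular cAMP via membrane-potential dye fluorescence (ex 535/em 590 nm). Endogenous PDE-IV was targeted. Compounds were tested at up to 22.9 uM final; RO 20-1724 100 uM served as control.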
# [6] = molecular target: Guanine nucleotide-binding protein G(i) subunit alpha-1 (Homo sapiens) (UniProt P63096); experiment: qHTS Assay for Inhibitors of RGS12 GoLoco Motif Activity (Green Fluorophore) (AID 879);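 further: negative values mean loss of peptide binding seen as reduced polarization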
# Procedure, shortened: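 A drop in FITC polarization marked displacement of the FITC-tagged RGS12 GoLoco peptide (10 nM) from Gαi1 (50 nM). Compounds were incubated 10 min at room temperature in Tris pH 7.5 buffer containing 150 mM NaCl, 0.1 mM GDP and 0.05% NP40; unlabeled peptide titration served as control.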
# [7] = molecular target: Cytochrome P450 3A4 (Homo sapiens) (UniProt P08684); experiment: qHTS Assay for Activators of Cytochrome P450 3A4 (AID 885); further: nearly all actives have a fitted effect of over 65% in size
# Procedure, shortened: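 Using 20nM recombinant human CYP3A4 in potassium phosphate (200mM), substrate Luciferin-PPXE at 25uM, luminescent luciferin detection followed a 60-min RT NADPH reaction; data scaled to 57 uM ketoconazole.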
# [8] = Confirmation and Secondary Assay for Modulators of Hemoglobin Beta Chain Splicing at IVS2 654 locus (AID 910)
# Procedure, shortened: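 HeLa cells stably carrying EGFP interrupted by mutant beta-globin IVS2-654 intron (CMV-driven) were treated with compound for 2 days at 37C; corrected splicing was scored as total peak GFP intensity per well (488 nm excitation, 500-520 nm emission).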
# [9] = qHTS Assay for Identification of Small Molecule Agonists for Thrombopoietin (TPO) Signaling Pathway (AID 917)
# Procedure, shortened: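 Cell-based luciferase reporter screen. Mouse Ba/F3 line stably expressing human TPO receptor; IL-3 removed overnight before plating. Co-treatment with compound and EC50 TPO (26 pM), 24 hrs at 37 C, then luminescence.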
# [10] = Confirmation and Secondary Assay for Modulators of Hemoglobin Beta Chain Splicing at IVS2 705 locus (AID 930);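 further: HeLa cells stably expressing the EGFP-705 splicing reporter; GFP fluorescence per well restored by corrected splicing of the IVS2-705 intron in EGFP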
# Procedure, shortened: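 Read-out: total peak GFP fluorescence per well (488 nm excitation, 500-520 nm emission) by laser-scanning cytometry. Cells: HeLa EGFP-705 splicing reporter, 2 days compound exposure in Optimem/2% FCS.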
# [11] = molecular target: Pyruvate kinase (Leishmania mexicana) (UniProt Q27686); experiment: qHTS Validation Assay for Inhibitors of Leishmania Mexicana Pyruvate Kinase (AID 945)
# Procedure, shortened: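 Luminescent ATP detection (PKLight) after a 1 h room-temperature reaction of 0.2 nM LmPYK E451W mutant with 0.5 mM PEP and 0.1 mM ADP at pH 7.2. Activity is normalized to DMSO-only control wells.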
# [12] = molecular target: Pyruvate kinase PKM (Homo sapiens) (UniProt P14618); experiment: qHTS Assay for Activators of Human Muscle Pyruvate Kinase (AID 954; active means well fitted curve in the direction sought with a large enough effect, not every such curve was filed as active)
# Procedure, shortened: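 Screening used highly purified human pyruvate kinase M2 under submaximal activity, with PEP at its Km and ADP below Km. After an hour at room temperature, ATP was read by luciferase luminescence.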
# [13] = molecular target: Alpha-galactosidase A (Homo sapiens) (UniProt P06280); experiment: Counterscreen for Glucocerebrosidase Inhibitors: qHTS Assay for Human alpha-Galactosidase at pH 4.5 (AID 992)
# Procedure, shortened: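 Each compound is preincubated briefly with 2 nM enzyme before substrate addition (80 uM); plates then sit 20 min at ambient temperature, are quenched with 1M NaOH/1M glycine, and read fluorometrically.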
# [14] = molecular target: alpha-glucosidase (Oryza sativa, rice) (UniProt Q653V4); experiment: Counterscreen for Glucocerebrosidase Inhibitors: qHTS Assay for Rice alpha-Glucosidase at pH 5.0 (AID 997)
# Procedure, shortened: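 Endpoint fluorogenic assay at pH 5.0: compounds (0.7 nM to 77 uM) titrated against 4 nM rice enzyme and 400 uM 4-MU-alpha-glucoside for 20 min at room temperature; NaOH/glycine stop, read ex 365/em 440 nm, Hill-fitted AC50.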
# [15] = qHTS Assay for Lipid Storage Modulators (AID 1519; calls by dose curve); conditions: Drosophila S3 cells, BODIPY lipid droplet/cell ratio, laser cytometry, cells loaded with oleic acid
# Procedure, shortened: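 Cells seeded at 5,000 per well were treated with compounds over a concentration series and loaded with oleic acid (400 uM, as added). Lipid droplet fluorescence (488 nm excitation, 500-530 nm channel) was read by laser-scanning cytometry and normalized to 20 uM Triacsin C.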
# [16] = molecular target: Ubiquitin carboxyl-terminal hydrolase 1 (Homo sapiens) (UniProt O94782); experiment: Inhibitors of USP1/UAF1: Pilot qHTS (AID 504865);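 further: rhodamine fluorescence freed from ubiquitin-rhodamine substrate followed over time; top concentration of the series differs between compounds; nearly all actives have a fitted effect of over 35% in size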
# Procedure, shortened: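 In 50mM HEPES pH 7.8 containing 0.5mM EDTA, 1mM TCEP, 0.1 mg/ml BSA and 0.01% Tween-20, 1nM USP1/UAF1 is exposed to compound for 15 min, then Ub-Rho (150nM final) is added and fluorescence is read over time.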
# [17] = molecular target: DNA dC->dU-editing enzyme APOBEC-3G (Homo sapiens) (UniProt Q9HC16); experiment: qHTS for inhibitors of Vif-A3G interactions: Validation (AID 588379)
# Procedure, shortened: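 Yellow fluorescence (Ex 488, Em 500-530) of Vif-coexpressing HeLa A3G-eYFP cells, scanned by Acumen cytometer, reports blocked A3G degradation. Cells plated at 700/well overnight at 37 deg C before compound addition, then a further overnight compound incubation at 37 deg C.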
# [18] = tested on: Zika virus NS2B-NS3 protease; experiment: Primary screen GU AMC qHTS for Zika virus inhibitors (AID 1347154); further: nearly all actives have a fitted effect of over 70% in size
# Procedure, shortened: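 Unlinked Zika NS2B hydrophilic domain/NS3 protease domain noncovalent complex (25 nM final) in 10 mM Tris-HCl pH 8.0, 0.01% Tween 20, with AMC peptide substrate. Fluorescence (ex 340, em 450 nm) change over 15 min, room temperature; percent inhibition fitted to 4-parameter Hill equation.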
# [19] = Primary qHTS for small molecule stabilizers of the endoplasmic reticulum resident proteome: Secreted ER Calcium Modulated Protein (SERCaMP) assay (AID 1508630)
# Procedure, shortened: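 The SH-SY5Y reporter protocol was run at 3 concentrations up to 38.3 uM (primary) or 11 concentrations (follow-up): 16 h compound, 100 nM thapsigargin for 4 h, then extracellular luciferase luminescence.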
# [20] = NFAT Signaling Pathway (AID 444; active means well fitted curve in either direction with a large enough effect, not every such curve was filed as active;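 further: carbachol stimulus at about its EC50 of 1 µM final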); conditions: Jurkat NFAT-bla M1, carbachol, beta-lactamase ratio, 5 h; at 38 µM (top of the series)
# Procedure, shortened: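 Jurkat cells carrying an NFAT-driven β-lactamase reporter and co-transfected muscarinic M1 receptor were treated with compound plus carbachol (1 uM final, an EC50 level) for 5 h at 37 °C. CCF4 loading followed for 1 h at RT; 460/530 nm ratio gave %activity.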
# [21] = molecular target: Glucocorticoid receptor (Homo sapiens) (UniProt P04150); experiment: GR-GFP Redistribution (AID 450;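 active means compounds whose dose series gives a full or clear partial fitted curve of increased nuclear translocation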; further: potency means the concentration at half of the fitted maximal effect); conditions: U2OS GR-GFP nuclear translocation, laser cytometry, 2 h
# [22] = molecular target: Glucocorticoid receptor (Homo sapiens) (UniProt P04150); experiment: GR-EFC Redistribution (AID 451; calls by dose curve; further: potency means the concentration at half of the fitted maximal effect); conditions: CHO-K1 GR-EFC translocation, beta-gal luminescence, 2 h
# Procedure, shortened: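 CHO-K1 cells stably expressing nuclear-localized β-gal enzyme acceptor and GR fused C-terminally to the enzyme donor fragment; ligand-driven nuclear translocation restores β-gal by complementation. Compounds titrated up to 46 uM final, 2 h at 37 °C; luminescence read.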
# [23] = molecular target: Muscarinic acetylcholine receptor M1 (Rattus norvegicus) (UniProt P08482); experiment: qHTS Assay for Antagonists of Acetylcholine Muscarinic M1 Receptor: Kinetic Measurement of Intracellular Calcium Response (AID 943);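 further: Fluo-4 calcium signal as peak divided by basal fluorescence over 4 min; nearly all actives have a fitted effect of over 75% in size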
# Procedure, shortened: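 Antagonism measured as reduction of carbachol-evoked (EC80, 100 nM final) calcium flux in rat M1-CHO cells after 10 min compound exposure. Fluo-4 signal read kinetically; ratio of maximal to basal fluorescence.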
# [24] = molecular target: Cytochrome P450 2D6 (Homo sapiens) (UniProt P10635); experiment: qHTS Assay for Inhibitors and Substrates of Cytochrome P450 2D6 (AID 891); further: potency means the concentration at half of the fitted maximal effect; nearly all actives have a fitted effect of over 60% in size
# Procedure, shortened: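 Luminescent read-out of luciferin formed by 5 nM human CYP2D6 demethylating 30 uM Luciferin-ME EGE (Km level) over 60 min at room temperature after NADPH regeneration addition. Data normalized to full inhibition by 1.43 uM quinidine.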
# [25] = molecular target: Cytochrome P450 2C19 (Homo sapiens) (UniProt P33261); experiment: qHTS Assay for Inhibitors and Substrates of Cytochrome P450 2C19 (AID 899); further: potency means the concentration at half of the fitted maximal effect; nearly all actives have a fitted effect of over 60% in size
# Procedure, shortened: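 NADPH-dependent conversion of Luciferin-H EGE (10uM, at KM) by 5nM enzyme in 50mM KPO4, 60 min at 37C following 10 min compound preincubation. Stopped with luciferin detection buffer; luminescence read after 20 min.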
# [26] = measured here: cell count channel max response
# [27] = measured here: lipid channel max response
# Ubiquitin carboxyl-terminal hydrolase 1 (Homo sapiens), sequence (O94782 whole entry, looked up): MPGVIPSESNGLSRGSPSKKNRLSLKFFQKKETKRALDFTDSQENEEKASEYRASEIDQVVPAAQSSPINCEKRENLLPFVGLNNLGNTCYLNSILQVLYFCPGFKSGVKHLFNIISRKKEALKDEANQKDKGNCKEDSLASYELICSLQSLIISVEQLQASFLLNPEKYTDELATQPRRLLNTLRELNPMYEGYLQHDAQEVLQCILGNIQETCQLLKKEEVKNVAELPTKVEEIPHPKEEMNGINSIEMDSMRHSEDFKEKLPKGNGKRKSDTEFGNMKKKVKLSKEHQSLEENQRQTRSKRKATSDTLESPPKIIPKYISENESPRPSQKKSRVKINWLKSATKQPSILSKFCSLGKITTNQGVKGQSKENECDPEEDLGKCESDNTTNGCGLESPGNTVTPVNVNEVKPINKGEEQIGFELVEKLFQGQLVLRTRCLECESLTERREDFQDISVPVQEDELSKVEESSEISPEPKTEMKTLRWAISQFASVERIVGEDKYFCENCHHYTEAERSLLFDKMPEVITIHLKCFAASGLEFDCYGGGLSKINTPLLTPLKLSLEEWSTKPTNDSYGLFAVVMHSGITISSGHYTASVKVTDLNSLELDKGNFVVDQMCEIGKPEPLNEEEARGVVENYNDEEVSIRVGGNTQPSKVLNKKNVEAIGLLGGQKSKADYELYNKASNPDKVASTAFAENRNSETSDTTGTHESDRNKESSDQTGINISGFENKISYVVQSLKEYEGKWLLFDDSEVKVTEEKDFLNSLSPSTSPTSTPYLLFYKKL
# Glucocorticoid receptor (Homo sapiens), sequence (P04150 whole entry, looked up, the tested form may be a part): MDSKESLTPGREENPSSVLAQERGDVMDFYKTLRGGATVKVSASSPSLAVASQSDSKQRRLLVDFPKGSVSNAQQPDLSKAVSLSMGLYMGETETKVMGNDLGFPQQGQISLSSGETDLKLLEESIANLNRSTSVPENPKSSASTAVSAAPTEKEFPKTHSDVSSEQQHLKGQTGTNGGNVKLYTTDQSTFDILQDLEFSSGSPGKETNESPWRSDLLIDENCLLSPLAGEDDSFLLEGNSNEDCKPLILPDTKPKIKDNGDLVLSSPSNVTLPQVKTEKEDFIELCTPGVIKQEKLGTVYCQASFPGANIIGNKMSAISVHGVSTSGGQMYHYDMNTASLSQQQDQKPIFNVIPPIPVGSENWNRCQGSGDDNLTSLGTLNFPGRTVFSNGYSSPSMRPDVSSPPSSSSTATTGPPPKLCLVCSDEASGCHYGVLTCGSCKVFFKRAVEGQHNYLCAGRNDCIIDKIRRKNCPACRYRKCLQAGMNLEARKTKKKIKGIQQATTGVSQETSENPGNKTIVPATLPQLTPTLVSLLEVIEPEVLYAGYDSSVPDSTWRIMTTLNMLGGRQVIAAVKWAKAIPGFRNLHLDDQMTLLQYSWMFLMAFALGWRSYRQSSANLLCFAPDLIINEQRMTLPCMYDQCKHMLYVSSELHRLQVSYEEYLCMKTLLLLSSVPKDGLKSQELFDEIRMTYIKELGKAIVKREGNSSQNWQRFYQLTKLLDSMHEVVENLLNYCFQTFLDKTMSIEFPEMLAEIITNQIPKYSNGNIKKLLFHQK
# DNA dC->dU-editing enzyme APOBEC-3G (Homo sapiens), sequence (Q9HC16 whole entry, looked up): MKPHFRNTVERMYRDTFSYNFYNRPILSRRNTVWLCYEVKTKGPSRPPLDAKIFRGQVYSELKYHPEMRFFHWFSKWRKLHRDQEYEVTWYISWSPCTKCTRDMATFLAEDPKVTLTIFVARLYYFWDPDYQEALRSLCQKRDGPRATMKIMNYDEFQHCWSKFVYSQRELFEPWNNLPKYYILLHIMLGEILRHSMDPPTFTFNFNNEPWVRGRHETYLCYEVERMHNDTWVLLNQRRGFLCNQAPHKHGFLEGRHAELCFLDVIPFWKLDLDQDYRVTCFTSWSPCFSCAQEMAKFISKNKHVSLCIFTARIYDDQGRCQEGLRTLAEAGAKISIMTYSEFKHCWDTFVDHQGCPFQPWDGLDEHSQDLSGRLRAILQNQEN
# Cytochrome P450 1A2 (Homo sapiens), sequence (P05177 whole entry, looked up): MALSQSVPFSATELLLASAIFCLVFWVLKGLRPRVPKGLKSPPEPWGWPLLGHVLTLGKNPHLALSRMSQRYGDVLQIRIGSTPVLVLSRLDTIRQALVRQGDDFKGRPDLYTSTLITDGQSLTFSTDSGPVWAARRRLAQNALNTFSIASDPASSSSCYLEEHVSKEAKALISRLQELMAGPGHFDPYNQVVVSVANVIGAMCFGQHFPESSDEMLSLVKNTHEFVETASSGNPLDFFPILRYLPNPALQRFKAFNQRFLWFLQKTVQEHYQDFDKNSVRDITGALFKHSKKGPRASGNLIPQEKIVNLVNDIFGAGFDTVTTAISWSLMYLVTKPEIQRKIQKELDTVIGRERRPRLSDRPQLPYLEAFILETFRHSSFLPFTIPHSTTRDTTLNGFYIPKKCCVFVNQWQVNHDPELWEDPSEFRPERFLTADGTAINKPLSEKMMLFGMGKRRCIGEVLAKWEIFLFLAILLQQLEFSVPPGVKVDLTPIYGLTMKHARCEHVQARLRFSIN
# 3',5'-cyclic-AMP phosphodiesterase 4B (Homo sapiens), sequence (Q07343 whole entry, looked up): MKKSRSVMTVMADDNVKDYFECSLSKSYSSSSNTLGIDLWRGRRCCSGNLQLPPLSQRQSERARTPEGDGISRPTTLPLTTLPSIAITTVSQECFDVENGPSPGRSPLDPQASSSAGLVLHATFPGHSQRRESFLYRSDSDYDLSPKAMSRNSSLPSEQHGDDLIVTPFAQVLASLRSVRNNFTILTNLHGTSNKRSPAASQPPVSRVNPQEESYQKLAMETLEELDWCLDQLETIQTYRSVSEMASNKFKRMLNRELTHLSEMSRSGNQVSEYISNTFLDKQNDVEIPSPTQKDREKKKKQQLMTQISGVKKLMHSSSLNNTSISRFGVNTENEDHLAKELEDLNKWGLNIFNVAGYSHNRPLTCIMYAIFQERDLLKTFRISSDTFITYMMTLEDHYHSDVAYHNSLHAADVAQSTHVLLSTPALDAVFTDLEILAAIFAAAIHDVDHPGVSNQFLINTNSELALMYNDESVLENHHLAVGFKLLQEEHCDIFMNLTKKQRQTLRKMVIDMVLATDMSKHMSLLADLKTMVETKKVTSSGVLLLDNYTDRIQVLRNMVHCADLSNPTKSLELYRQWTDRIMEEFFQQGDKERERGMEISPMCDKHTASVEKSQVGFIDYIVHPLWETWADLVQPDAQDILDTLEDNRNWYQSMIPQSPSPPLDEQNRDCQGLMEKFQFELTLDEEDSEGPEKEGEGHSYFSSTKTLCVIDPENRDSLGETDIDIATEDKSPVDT
# Pyruvate kinase (Leishmania mexicana), sequence (Q27686 2-499 E452W): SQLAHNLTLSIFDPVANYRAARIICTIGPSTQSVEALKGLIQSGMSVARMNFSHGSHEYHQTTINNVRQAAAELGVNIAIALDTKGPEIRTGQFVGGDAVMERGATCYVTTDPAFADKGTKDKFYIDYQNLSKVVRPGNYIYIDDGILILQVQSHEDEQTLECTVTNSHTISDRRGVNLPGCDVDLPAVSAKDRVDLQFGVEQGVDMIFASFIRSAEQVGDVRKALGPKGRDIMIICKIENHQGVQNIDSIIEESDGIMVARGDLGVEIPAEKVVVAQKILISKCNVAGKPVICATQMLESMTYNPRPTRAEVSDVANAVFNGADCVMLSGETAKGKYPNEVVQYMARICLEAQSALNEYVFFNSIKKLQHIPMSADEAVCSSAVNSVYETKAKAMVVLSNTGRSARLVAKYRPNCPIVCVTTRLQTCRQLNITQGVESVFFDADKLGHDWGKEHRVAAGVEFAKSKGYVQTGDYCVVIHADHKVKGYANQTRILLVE
# Guanine nucleotide-binding protein G(i) subunit alpha-1 (Homo sapiens), sequence (P63096 whole entry, looked up): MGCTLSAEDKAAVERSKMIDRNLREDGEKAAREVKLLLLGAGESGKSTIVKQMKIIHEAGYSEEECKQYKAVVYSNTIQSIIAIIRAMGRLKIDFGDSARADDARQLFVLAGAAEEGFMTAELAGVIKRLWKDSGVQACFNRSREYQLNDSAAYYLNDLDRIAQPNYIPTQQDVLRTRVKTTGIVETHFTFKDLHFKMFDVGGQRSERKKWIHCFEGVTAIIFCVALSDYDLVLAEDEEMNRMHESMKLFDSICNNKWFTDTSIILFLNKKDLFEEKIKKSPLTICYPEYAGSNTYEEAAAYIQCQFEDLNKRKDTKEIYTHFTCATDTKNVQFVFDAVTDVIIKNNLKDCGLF
# Pyruvate kinase PKM (Homo sapiens), sequence (P14618 whole entry, looked up): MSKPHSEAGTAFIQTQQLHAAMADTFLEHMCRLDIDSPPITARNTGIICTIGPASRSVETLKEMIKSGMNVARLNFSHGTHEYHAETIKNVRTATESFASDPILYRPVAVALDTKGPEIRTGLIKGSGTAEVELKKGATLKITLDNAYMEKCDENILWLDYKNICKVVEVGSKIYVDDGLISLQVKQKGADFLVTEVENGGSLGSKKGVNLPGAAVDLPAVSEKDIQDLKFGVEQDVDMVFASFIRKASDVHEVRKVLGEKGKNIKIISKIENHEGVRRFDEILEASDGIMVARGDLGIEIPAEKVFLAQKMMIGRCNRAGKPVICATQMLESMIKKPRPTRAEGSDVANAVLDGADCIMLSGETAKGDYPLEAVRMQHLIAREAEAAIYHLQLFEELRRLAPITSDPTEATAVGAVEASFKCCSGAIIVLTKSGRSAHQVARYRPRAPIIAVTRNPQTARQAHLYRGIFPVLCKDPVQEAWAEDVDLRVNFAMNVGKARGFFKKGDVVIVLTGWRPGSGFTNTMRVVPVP
# Alpha-galactosidase A (Homo sapiens), sequence (P06280 whole entry, looked up): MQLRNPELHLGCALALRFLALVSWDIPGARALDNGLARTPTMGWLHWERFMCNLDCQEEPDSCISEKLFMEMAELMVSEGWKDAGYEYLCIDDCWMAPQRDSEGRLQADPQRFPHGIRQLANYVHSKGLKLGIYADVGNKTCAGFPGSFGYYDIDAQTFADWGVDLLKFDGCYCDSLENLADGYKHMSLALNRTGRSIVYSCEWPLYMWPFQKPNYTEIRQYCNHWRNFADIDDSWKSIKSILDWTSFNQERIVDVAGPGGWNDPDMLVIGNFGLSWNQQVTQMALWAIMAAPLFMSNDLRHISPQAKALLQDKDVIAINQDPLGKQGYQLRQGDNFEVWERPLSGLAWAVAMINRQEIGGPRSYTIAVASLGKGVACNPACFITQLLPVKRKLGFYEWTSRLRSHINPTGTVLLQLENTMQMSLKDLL
compound,measurement,setting,value
CCN(Cc1ccncc1)C(=O)[C@@H](CO)c1ccccc1,"activity change, negative = inhibition",[1]; at 17.2 µM (top of the series),5.81% (inactive)
same,Potency,[2],15.8 µM (active) and 10 µM (active)
same,"activity, negative = inhibition",[3]; at 17.2 µM (top of the series),-6.07% (inactive)
same,"activity, negative = inhibition",[3]; at 38 µM (top of the series),-7.02% (inactive)
same,Potency,[4],inactive
same,Potency,[5],inactive
same,outcome,[6],inactive
same,Potency,[7],inactive
same,outcome,[8],inactive
same,Potency,[9],inactive
same,outcome,[10],inactive
same,Potency,[11],inactive
same,outcome,[12],inactive
same,outcome,[13],inactive
same,outcome,[14],inactive
same,"activity change, negative = inhibition",[15]; at 25.7 µM (top of the series),-4.57% (inactive)
same,max response,[15]; [26],-10.2%
same,max response,[15]; [27],-15.1%
same,Potency,[16],inactive
same,Potency,[17],inactive
same,Potency,[18],inactive
same,Potency,[19],inactive
CC(N)=NCCC[C@H](N)C(=O)O,"activity change, negative = inhibition",[1]; at 38 µM (top of the series),-5.19% (inactive)
same,"activity change, negative = inhibition",[20],5.13% (inactive)
same,"activity, negative = inhibition",[3]; at 38 µM (top of the series),-24.9% (inactive)
same,Potency,[21],> 46 µM (inactive)
same,Potency,[22],> 46 µM (inactive)
same,Potency,[4],inactive
same,Potency,[5],inactive
same,outcome,[6],inactive
same,Potency,[23],inactive
same,Potency,[11],inactive
same,outcome,[12],inactive
same,outcome,[13],inactive
same,outcome,[14],inactive
same,"activity change, negative = inhibition",[15]; at 57.5 µM (top of the series),4.11% (inactive)
same,max response,[15]; [26],-7.21%
same,max response,[15]; [27],-3.8%
same,Potency,[16],inactive
same,Potency,[17],inactive
same,Potency,[18],inactive
same,Potency,[19],inactive
COc1ccc2c(c1)CCC1[C@@H]2CCC2(C)[C@@H](NCCCCCCN3C(=O)C=CC3=O)CC[C@@H]12 (some centres not stated),Potency,[2],inactive
same,Potency,[21],> 46 µM (inactive)
same,Potency,[22],> 46 µM (inactive)
same,Potency,[4],inactive
same,Potency,[5],inactive
same,"activity change, negative = inhibition",[15]; at 57.5 µM (top of the series),-5.78% (inactive)
same,max response,[15]; [26],16.2%
same,max response,[15]; [27],8.52%
same,Potency,[17],inactive
same,Potency,[18],inactive
same,Potency,[19],inactive
O=C1C(c2ccccn2)=[N+]([O-])c2ccccc21,Potency,[2],158 nM (active)
same,Potency,[21],> 46 µM (inactive)
same,Potency,[22],> 46 µM (inactive)
same,Potency,[4],inactive
same,Potency,[5],inactive
same,"activity change, negative = inhibition",[15]; at 57.5 µM (top of the series),3.2% (inactive)
same,max response,[15]; [26],20%
same,max response,[15]; [27],22.9%
same,Potency,[17],inactive
same,Potency,[18],inactive
same,Potency,[19],inactive
N[C@@H](C(=O)O)c1ccc(C(=O)O)c(C(=O)O)c1,Potency,[2],inactive
same,Potency,[21],> 46 µM (inactive)
same,Potency,[22],> 46 µM (inactive)
same,Potency,[4],inactive
same,Potency,[24],7.94 µM (active)
same,Potency,[25],316 nM (active) and 3.16 µM (active)
same,"activity change, negative = inhibition",[15]; at 57.5 µM (top of the series),1.89% (inactive) and 0.925% (inactive) and 9.39% (inactive)
same,max response,[15]; [26],-4.21% and -1.65% and 13.2%
same,max response,[15]; [27],-0.754% and -2.49% and 18.8%
same,Potency,[16],inactive
same,Potency,[17],inactive
same,Potency,[18],inactive
same,Potency,[19],inactive
